# HCMV inh – blocks human cytomegalovirus replication; 4.5% of 410,000 active; activity change, negative = inhibition, % at 57.5 µM; AID 1259415; HFF cells, HCMV-luciferase reporter, 72 h; hits give low values; in the data active = activity change below about -60%; inconclusive = no clear call, values can overlap the other calls; inactive = above about -39%
#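 Steps: HFFs plated, 16 h 37C; compounds added; HCMV-luciferase added to MOI 1 PFU/cell; 72 h 37C; OneGlo reagent, 5 min room temperature; luminescence read, normalized to controls.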
# Marburg entry inh – inhibitors of Marburg virus binding or cell entry | 1.8% of 300,000 active | AID 540276 | Potency, µM (top dose mostly 37.8 µM), usual class: inhibitors | Marburg virus pseudotyped entry inhibition, cell reporter; calls by dose curve; tested in HEK293 cells
# LASV entry inh – blocks Lassa virus binding to or entry into cells. Lassa virus pseudotype entry inhibition, cell reporter. Potency, µM (highest dose often 37.9 µM), actives largely listed as inhibitors. 1.2% of 300,000 active. AID 540256; calls by dose curve; tested in HEK293 cells; also: nearly all actives have a fitted effect of over 50% in size
# Vaccinia Venus – inhibitors of vaccinia virus (Venus reporter) | Vaccinia virus Venus reporter expression, fluorescence | Potency, µM (series often up to 36.5 µM), actives largely listed as inhibitors | 0.46% of 330,000 active; calls by dose curve; tested in A549 cells; also: nearly all actives have a fitted effect of over 30% in size
# HCV inhibitor – inhibitors of hepatitis C virus infection | Huh7.5.1 HCVcc-Cre infection, luciferase reporter, 44 h | 3.4% of 340,000 active | AID 651820 | Potency, µM (doses to about 41.8 µM), actives largely listed as inhibitors
#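 Whole-lifecycle infectious HCVcc-Cre system; cells 1,000/well, compound then virus (~0.5 moi) added 4 h after plating, 44 h culture. Luciferase read 15 sec following 15 min substrate incubation, room temp.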
# Vaccinia mCherry – inhibitors of vaccinia virus infection (mCherry reporter signal) | AID 720579 | Vaccinia virus mCherry reporter infection, fluorescence | 0.63% of 310,000 active | Potency, µM (highest dose often 36.5 µM), usual class: inhibitors; calls by dose curve; tested in A549 cells; also: nearly all actives have a fitted effect of over 35% in size
# HCV confirm – confirmation of hepatitis C virus inhibitors; Potency, µM (doses to about 41.8 µM), hits mostly inhibitors; shares compounds with HCV inhibitor; AID 720575; 78% of 640 active; HCVcc-Cre infectious virus cell assay, luciferase, inhibition; also: nearly all actives have a fitted effect of over 80% in size
# HCV host tox – toxic to HCV host cells, flagging false HCV inhibitors; HCV host cell line cytotoxicity counterscreen; 22% of 640 active; shares compounds with HCV inhibitor; AID 720576; Potency, µM (highest dose often 41.8 µM), hits mostly inhibitors;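 also: 44 h compound exposure; nearly all actives have a fitted effect of over 55% in size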
# Numbers stand for hits; - = inactive; ? = inconclusive; . = no result shown; + = active, no number; [ ] = remark or other dose. A selection: hits, their analogues and other compounds. The true share with any hit is near 7.8%. Unless noted, calls follow the shape of the dose curve; as a rule, active = well fitted curve in the direction sought with a large enough effect; inconclusive = small, poorly fitted or top-dose-only effect, or another doubt; inactive = no such curve, though single readings can be large; an effect the other way counts as inactive or inconclusive.
SMILES,HCMV inh,Marburg entry inh,LASV entry inh,Vaccinia Venus,HCV inhibitor,Vaccinia mCherry,HCV confirm,HCV host tox
Cc1ccc(C)c(NC(=S)NC(NC(=O)Cc2cccc3ccccc23)C(Cl)(Cl)Cl)c1 (stereo not given),-97.7,12.6µM,7.94µM,?,2.24µM,?,11.2µM,31.5µM
O=C(NCC1CCCCC1)c1ccc([N+](=O)[O-])cc1,-,.,.,.,-,.,.,.
C/C(CC1CC2=C(CC1(C)C)C(C)(C)CCC2)=N\NC(N)=S (stereo not given),-65.0,?,?,?,5.62µM,-,14.1µM,?
CN(C)CCNCc1ccc(OC2CCCC2)cc1,-,?,-,-,.,-,.,.
Cc1cc(C)nc(/N=C(\N)Nc2ccc(CC(=O)OC(C)C)cc2)n1,-,?,-,?,3.55µM,?,2.8µM,-
COc1cc(NC(=O)c2ccccc2OCc2ccccc2)cc(OC)c1OC,-,.,.,.,?,.,14.1µM,-
[O-][n+]1onc2c3cc(-c4ccccc4)nnc3ccc21,-99.0,-,-,-,?,?,?,-
CCN1C(=O)/C(=C\c2cccs2)C(C(=O)OC)=C1C,-,-,-,-,3.98µM,.,?,?
COc1ccccc1C(=O)Nc1c(C(=O)N(C)c2ccccc2)sc2nc(C)cc(C)c12,-,-,-,-,.,-,.,.
COC1=C[C@@H](C(=O)N[C@H]2CCCC[C@H]2NC(C)=O)[C@@H](C)[C@H](c2ccccc2)CC1=O,.,?,-,.,.,.,.,.
Cc1ccc(N=Nc2cc(C)ccc2N)cc1,-,.,.,-,3.16µM,-,3.15µM,?
O=C(N/N=C/c1ccc[nH]1)c1ccc(Cl)cc1,?,-,?,-,5.01µM,-,14.1µM,14.1µM
COc1cc(CSc2nnnn2-c2ccc(C)cc2)cc(OC)c1OC,-88.8,?,3.66µM,-,?,-,1.77µM,-
O=C(NNc1ccccc1C(F)(F)F)c1sccc1Cl,.,.,.,-,.,-,.,.
COc1cc(/C=C/C(=O)NC2CCCCC2)cc(OC)c1OC,-,-,-,-,?,-,?,-
CCC(Oc1ccccc1)C(=O)Nc1cc(-c2ccccc2F)nn1-c1ccccc1 (stereo not given),-,.,-,-,.,-,.,.
CC(C)(CNC(=O)c1cnn(-c2nccc(-c3cccs3)n2)c1C1CC1)N1CCOCC1,.,.,.,-,.,-,.,.
Cc1cc(C)c2cc(C(=O)N3CCc4ccccc4C3)[nH]c2c1,-,-,-,-,?,?,?,-
COc1ccc(N/N=C(/N=Nc2nc(C)cc(=O)[nH]2)c2ccccc2)cc1,-88.8,4.47µM,5.01µM,-,4.47µM,-[1.46 µM],7.91µM,11.2µM
CCN(CCCNC(=O)CSc1cc(=O)n(CC)c2ccccc12)c1ccccc1,-,?,-,-,.,-,.,.
Cc1ccccc1OCCCCn1c(-c2ccc(Cl)cc2)nc2ccccc2c1=O,-,-,-,-,.,-,.,.
CCn1c(SCC(=O)Nc2sc3c(c2C#N)CCCC3)nnc1-c1ccncc1,-,-,-,?,?,-,.,.
Cc1ccc(-c2c(C(=O)N3CCN(c4ccc(F)cc4)CC3)oc(=O)c3ccccc23)cc1,-,-,-,-,.,-,.,.
CCOCCn1c(CN(C)Cc2ccccc2)nc2c1c(=O)n(C)c(=O)n2C,-,.,.,-,-,-,.,.
CCOC(=O)c1cc(-c2ccco2)nc2c1c(C)nn2CCC#N,-,-,-,?,?,.,?,-
SMILES,HCMV inh,Marburg entry inh,LASV entry inh,Vaccinia Venus,HCV inhibitor,Vaccinia mCherry,HCV confirm,HCV host tox
COCCNC(=O)C1CCCN(S(=O)(=O)c2ccc3c(ccn3C)c2)C1 (stereo not given),-,.,-,-,.,-,.,.
Cc1cc(/C=C2\SC(=S)N(C)C2=O)c(C)n1-c1cccc(O)c1,-92.0,.,.,-,4.47µM,?,25µM,25µM
Cn1c(SCC(=O)NCC2CCCO2)ncc(C(=O)Nc2ccccc2)c1=O (stereo not given),-,?,-,-,5.01µM,-,-,-
COc1ccc(OC)c2nc(-c3ccc4c(c3)OCO4)ccc12,-,?,?,-,4.47µM,?,8.87µM,-
c1ccc2c(c1)[nH]c1c(N3CCCC3)ncnc12,?,?,-,?,8.91µM,.,7.05µM,15.8µM
CCOc1ccc(CCNC(=O)C2CCCN(S(=O)(=O)N(C)c3ccc(F)cc3)C2)cc1 (stereo not given),-,.,-,-,.,-,.,.
CC(C)(C)OC(=O)COc1cc(O)c2c(=O)cc(-c3ccccc3)oc2c1,?,?,?,.,?,.,28µM,-
CC(=O)c1ccc(N2CCN(c3ccc(C(N)=O)cc3[N+](=O)[O-])CC2)cc1,?,.,.,-,-,-,.,.
CCN(CC)S(=O)(=O)c1ccc2c(c1)nc(CN(C)C(=O)Nc1ccc(C)c(F)c1)n2C,-,.,-,-,.,-,.,.
CCCOc1cccc(C(=O)N(Cc2cc(OC)c(OC)c(OC)c2)C2CCS(=O)(=O)C2)c1 (stereo not given),-,-,-,-,.,-,.,.
Cn1nnnc1Sc1ncnc2scc(-c3ccc(C#N)cc3)c12,-94.1,.,.,.,.,.,25µM,25µM
COc1ccc(NC(=O)COc2ccccc2)cc1Cl,-,-,-,-,?,-,.,.
O=C(Nc1ccc(S(=O)(=O)N2CCCCC2)cc1)C1CC(=O)N(Cc2ccccc2)C1 (stereo not given),-,-,-,-,-,-,.,.
COc1ccc(-c2cc(C)no2)cc1S(=O)(=O)N1CCN(c2ccc([N+](=O)[O-])cc2)CC1,+,.,.,.,3.98µM,.,8.87µM,25µM
Cc1ccc(Nc2nc(N3CCOCC3)c3ccccc3n2)cc1,-,?,?,?,?,-[1.46 µM],.,.
Fc1ccccc1-c1ccc(-c2nc3ccc(Cl)cn3c2Nc2ccc(Cl)cc2)o1,.,.,.,-,.,-,.,.
Cc1cc(Cl)ccc1NC(=O)NC1CCN(S(=O)(=O)c2ccc(F)cc2)CC1,-,-,?,-,4.47µM,?,11.2µM,-
COc1cc2c(=O)n(CCC(=O)NCC3CCCO3)c(=O)n(CC(=O)c3ccc(Cl)cc3)c2cc1OC (stereo not given),-,.,.,.,2µM,.,7.91µM,-
Cc1cc(NC(=S)N(CCN2CCCCC2)Cc2ccco2)ccc1Cl,?,?,?,-,8.91µM,-,25µM,-
CCOCCCN(C(=O)Nc1ccc(Cl)cc1)C1CCN(C(C)=O)CC1,-,.,-,-,.,-,.,.
COc1ccc(Br)cc1/C=C/C(=O)Nc1ccc(C)cc1,-,?,?,-,?,?,7.05µM,-
O=C(C1=C[C@H](c2ccccc2)C[C@H](OCc2ccc(CO)cc2)O1)N1CCN(Cc2ccccc2)CC1,?,.,.,-,-,-,.,.
COc1ccc(O[C@H]2C=C[C@@H](c3ccccc3)O[C@H]2COC(=O)CCC(C)=NO[C@H](C)c2cn([C@@H]3COC[C@@H]3O)nn2)cc1,.,-,-,.,.,.,.,.
COc1ccccc1-c1ccc([C@@H]2C[C@H]3[C@H](CON3C)CN2CC2CCCCC2)cc1,-,.,.,.,.,.,.,.
N=c1scc(-c2ccccc2)n1/N=C/c1ccco1,-,?,-,-,?,-,25µM,-
Nc1nc(NCc2ccco2)nc(N2CCOCC2)c1[N+](=O)[O-],-,-,-,-,-,-,.,.

# Compound activity from PubChem.
